This is a sample that favours compounds with a hit; in the whole collection about 1.6% have one here.
gsp ag: gsp mutant agonism; gsp mutant cells, cAMP HTRF, 30 min; Potency, µM (series often up to 76.9 µM), for inactives: at the highest dose activation (cAMP increase), most hits filed as activators; 340,000 tested, 0.13% active; active = well fitted activation curve with a large enough effect; inconclusive = small, poorly fitted or top-dose-only effect, or another doubt; inactive = no such curve, though single readings can be large or run the other way; cell line not stated here;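 also: phosphodiesterase inhibitor Ro 20-1724 added with compounds to block cAMP breakdown; potency is read from the fitted curve at half-maximal effect; nearly all actives have a fitted effect of over 60% in size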
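Cells in DMEM/10% FBS with G418 were pretreated with compounds in DMSO plus […] (300 uM stock) for 30 min at 37C. cAMP was measured by HTRF (cAMP-d2 plus anti-cAMP antibody-K) after 30 min at room temperature.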
KCNH2 3.1 block: inhibitors of human KCNH2 3.1 potassium channel isoform; AID 720553; activity change, % (tested at about 1.8 µM); 340,000 tested, 0.95% active; U2OS KCNH2 3.1, thallium flux FluxOr; active compounds read low;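 active = maximum activity change below -70%; inconclusive = maximum activity change from -70% to -50%; inactive = maximum activity change above -50%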;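 also: thallium influx rate constant from kinetic fluorescence after stimulation buffer; % is scaled to controls: 0 for no effect and ±100 for the full control effect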
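Virally transduced U2OS (3.1 isoform, 4 h infection in dark at RT) → overnight 37 C → FluxOr + Red40 in HBSS/HEPES, 45 min → stimulation buffer, 2 min kinetic read → rate constant vs DMSO controls.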
gsp antagonist: gsp mutant antagonism | gsp-mutant cells, cAMP HTRF, 30 min | Potency, µM (titrated, usually from 76.9 µM), inactives show at the top dose activity change, negative = inhibition, usual class: inhibitors | 340,000 tested, 0.4% active; calls by dose curve; cell line not stated here;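 also: intracellular cAMP measured with PDE inhibitor Ro 20-1724 present during compound exposure; potency is read from the fitted curve at half-maximal effect; % is scaled to controls: 0 for no effect and ±100 for the full control effect; nearly all actives have a fitted effect of over 65% in size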
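Measurement of cellular cAMP by homogeneous time-resolved fluorescence following a 30 min compound exposure at 37C. The PDE inhibitor […] was present throughout; the assay buffer was DPBS with 0.05% BSA and 0.005% Tween 20.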
Akt phos inh: inhibitors of Akt phosphorylation; Neuro2A IGF-stimulated pAkt S473 HTRF, 20 min; active compounds read low; activity change, % for hits at 50 µM; 360,000 tested, 0.32% active; AID 651550; in the data active = activity change below about -80%; inconclusive = mostly about -51% to -80%; also: % is scaled to controls: 0 for no effect and ±100 for the full control effect
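Single-point screen (50 µM final compound) in Neuro2A cells stimulated 20 min with 6 nM IGF at 37 deg C. After lysis, Ser473-phosphorylated Akt read by HTRF (ex 330 nm, em 615/665 nm) as the 665/615 ratio.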
KCNH2 WT inh: inhibitors of human wildtype KCNH2 potassium channel. Q12809. U2OS, BacMam KCNH2, thallium flux FluxOr; active compounds read low. activity change, % at 1.84 µM. 340,000 tested, 0.37% active. AID 720551;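 active = maximum activity change below -70%; inconclusive = maximum activity change between -70% and -50%; inactive = maximum activity change above -50%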; also: % is scaled to controls: 0 for no effect and ±100 for the full control effect
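U2OS cells transduced with wild-type KCNH2 virus are loaded with FluxOr dye for 45 min, and thallium flux is measured in kinetic reads before and after stimulation buffer. Rate constants are normalized to DMSO controls.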
Glioma ERSR ind: inducers of ER stress response in human glioma cells; Potency, µM, for the others: at the highest dose activation, hits mostly activators; U87-MG GRP78 promoter luciferase reporter, 16 h; 420,000 tested, 0.02% active; active = well fitted activation curve with a large enough effect; inconclusive = small, poorly fitted or top-dose-only effect; inactive = no such curve, though single readings can be large or run the other way; also: potency is read from the fitted curve at half-maximal effect; series mostly up to about 76 µM; % of control where 0% means no effect; nearly all actives have a fitted effect of over 35% in size
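Stably transfected U87-MG glioma cells carrying a GRP78-based luciferase sensor; 16 h compound incubation. Luminescence end-point read 10 min after Bright-Glo addition at room temperature.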
* hit, by the source's call; i = inactive; ? = inconclusive; . = no result shown; [ ] = dose if it differs, or a comment.

SMILES | gsp ag | KCNH2 3.1 block | gsp antagonist | Akt phos inh | KCNH2 WT inh | Glioma ERSR ind
CCCCN(CCC#N)c1ccc(/C=C/c2ccnc3ccccc23)cc1 | . | . | . | . | . | -3%
Cc1ccc(-c2cc(C(=O)NCCc3ccc(S(N)(=O)=O)cc3)c3ccccc3n2)cc1 | 30% | -6 | -27% | i | 2 | 4%
CCn1c(N2CCN(Cc3ccc([N+](=O)[O-])cc3)CC2)nc2ccccc21 | -31% | -94* | -17% | i | -87* | 0%
CC(C)CC(C(=O)O)C(C)CC(=O)Nc1ccn(-c2ccccc2)n1 (stereo not given) | -15% | 31 | 2% | -108%* | 0 | 4%
CC(O)(COc1ccccc1)c1ccc2c(c1)CN(Cc1cccc3ncccc13)CCO2 (stereo not given) | . | . | . | . | . | -2%
Cc1ccc2cc(CCNC(=O)c3cc4ccccc4o3)c(=O)[nH]c2c1C | 6% | -2 | 35µM* | i | 2 | -3%
Cc1ccc(NC(=O)c2cc(S(=O)(=O)N3CCCCC3)ccc2N2CCOCC2)cc1S(=O)(=O)N(C)C | 26% | -2 | -11% | i | 0 | -2%
Cc1nc2ccc(Cl)cc2nc(C)/c1=N\O | 2% | -92* | -1% | . | -9 | 12%
COC(=O)c1cc(Cl)c(NC(=O)/C=C/c2ccc(OC)c(OC)c2)cc1OC | -1% | 3 | -7% | i | -3 | -1%
O=C(Nc1ccc(Nc2ccccc2)cc1)C1CC1 | -35% | -4 | -7% | i | -7 | 7%
COc1ccccc1-n1c(SCC(N)=O)nc2c(c1=O)SCC2 | ? | -70* | 5% | i | -7 | -6%
CSc1ncccc1C(=O)NCCN1Cc2ccccc2OC(c2ccccc2F)C1 (stereo not given) | . | . | . | . | . | -5%
COc1ccc(-c2oc(NC(=O)c3ccc(C)cc3)c(C#N)c2-c2ccc(OC)cc2)cc1 | -120% | -7 | -10% | i | 1 | 0%
COc1ccccc1C(=O)N[C@@H]1c2ccccc2C2(CCN(Cc3ccc4c(c3)OCO4)CC2)[C@H]1O | . | . | . | . | . | -1%
CC(C)OCCCn1c(=O)c2ccccc2n2c(CCC(=O)N3CCN(c4ccccn4)CC3)nnc12 | 20µM* | -7 | -8% | i | -8 | 2%
CCOC(=O)C1(CCCc2ccccc2)CCN(Cc2nccn2CC)CC1 | 3%[15.4 µM] | -93* | ? | i | -13 | -5%
OC(Cc1nc2ccccc2[nH]1)c1ccccc1Cl (stereo not given) | 3% | -74* | 3% | i | -10 | -1%
C[C@H](NC(=O)OC(C)(C)C)c1nnc(SCC(=O)Nc2cccc(Cl)c2)o1 | 7% | 16 | -16% | i | 4 | 19%
CCC[N+](CC#Cc1ccccc1)(CCC)CC(=O)OC | 17%[15.4 µM] | 5 | 11% | i | 5 | -2%
CCn1c(SCC(=O)NC2CCCCC2)nnc1-c1cccs1 | ? | 8 | 3% | -98%* | -9 | -8%
CN(C)S(=O)(=O)Oc1cccc(C(=O)Nc2cccc(Cl)c2)c1 | -30% | -23 | 28µM* | i | -4 | -4%
CC1CCCN(S(=O)(=O)c2cccc(-c3cn4cccnc4n3)c2)C1 (stereo not given) | -24% | -110* | -23% | i | 7 | -3%
Cc1ccc(S(=O)(=O)CC(O)CN2CCCC2=O)cc1 (stereo not given) | -60% | 5 | 12% | -117%* | 1 | -4%
CN(C)CC(C)(C)CNC(=O)c1cnn(-c2nccc(-c3ccc4c(c3)OCO4)n2)c1-c1ccco1 | . | . | . | . | . | -4%
Cc1cccc(CNC(=O)c2cnn(-c3ncc(C)c(-c4cccs4)n3)c2C2CC2)n1 | . | . | . | . | . | -3%
SMILES | gsp ag | KCNH2 3.1 block | gsp antagonist | Akt phos inh | KCNH2 WT inh | Glioma ERSR ind
COC(=O)C1CCN(Cc2ccc3c(c2)CN(C(=O)C(C)N2CCOCC2)CCO3)CC1 (stereo not given) | . | . | . | . | . | -4%
O=C(/C=C\c1ccccc1)Nc1ccc(NC(=O)c2ccco2)cc1 | 1%[15.4 µM] | -80* | . | i | 11 | 1%
O=c1oc2ccccc2n1Cc1ccccc1F | 10% | 1 | 13% | i | . | 2%
COc1ccc(CC2(CO)CCN(C/C=C/c3ccccc3OC)CC2)cc1 | -3% | -109* | 8% | i | -90* | -1%
COc1cccc(CN2CCCC(C(=O)c3ccc4c(c3)OCO4)C2)c1O (stereo not given) | -4% | -19 | 1% | i | 56 | -3%
CC1CCN(C(=O)CCCC(=O)O)CC1 | -1% | -2 | -6% | i | 1 | 0%
COc1ccc2c(c1)-c1nc(-n3ncc(C(=O)NCc4cccc(C)n4)c3C3CC3)ncc1CC2 | . | . | . | . | . | -5%
Cc1c(Cn2cnc3c(cnn3C(C)(C)C)c2=O)cccc1C(F)(F)F | . | . | . | . | . | -4%
Cc1nc(S(=O)(=O)Cc2ccccc2Cl)nc2c1CCC2 | 7%[15.4 µM] | -6 | -4% | i | -8 | 0%
O=C(CSc1nnc2c(Cl)cc(Cl)cn12)NC1CCS(=O)(=O)C1 (stereo not given) | 10µM* | 0 | 9% | i | 3 | -2%
CC/C=C(\C(=O)N[C@H]1C(=O)N2C(C(=O)OCOC(=O)C(C)(C)C)=C(COC(N)=O)CS[C@H]12)c1csc(N)n1 | . | . | . | . | . | -1%
COc1ccc(-c2ccnc(-n3ncc(C(=O)NC(C)(C)CO)c3C3CC3)n2)cc1F | . | . | . | . | . | 4%
CCOC(=O)C(/C(C)=N/NC(=O)c1ccccc1[N+](=O)[O-])C(C)C (stereo not given) | 3% | -83* | 8% | i | 0 | 2%
O=C(Nc1ccc(CN2CCOCC2)cc1)c1ccc(-c2ccc(Cl)cc2Cl)o1 | 2%[15.4 µM] | -87* | -2% | i | 0 | -2%
Cc1ccc(C)c(NC(=O)C(OC(=O)c2ccc(NC(=O)CC#N)cc2)c2ccccc2)c1 (stereo not given) | -53% | -71* | -7% | i | 0 | -4%
Brc1ccc2ncnc(NCc3ccco3)c2c1 | ? | -2 | ? | i | -2 | -5%
COc1ccc(CNCCc2ccc(Cl)cc2)cc1OCc1ccccc1 | -43% | -71* | 11% | i | -2 | -10%
CCC1(CC)SCCNC1=O | -14% | -1 | 9% | i | -282* | -2%

Bioassay records: PubChem, National Center for Advancing Translational Sciences (NCATS)
